Screens as filed in PubChem BioAssay.
Rows were chosen to be rich in hits. Some 3.8% of all compounds tested hit in one or more screens of this group.
HT1080 IDH1KD tx: toxicity to HT-1080 IDH1 knockdown cells (counter line). HT-1080 IDH1 knockdown viability, ATP luminescence, 48 h. Potency, µM (series often up to 46.1 µM), hits mostly cytotoxic. 360,000 tested, 2% active
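Cytotoxicity counter-line: IDH1KD HT-1080, 48 h, CellTiter-Glo. Curves classed by r2, magnitude and activity.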
S2 tox: cell viability loss in ATXN counter-screen; S2 cells (HEK-293 line with an ATXN2-luciferase reporter) viability, CellTiter-Fluor protease fluorescence, 24 h; 400,000 tested, 0.49% active; Potency, µM (series often up to 56.7 µM), actives largely listed as cytotoxic; also: nearly all actives have a fitted effect of over 40% in size
HepG2 tox: HepG2 cytotoxicity, counter-screen for TGF-b inhibitors. HepG2 CAGA-GFP viability, ATP luminescence, 18 h. Potency, µM (series often up to 46.1 µM), actives largely listed as cytotoxic. 410,000 tested, 0.76% active. AID 588856
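HepG2 CAGA-GFP cells (1000/well, DMEM with 1% FBS) received compound, then TGF-beta at 500 pg/mL final, and were incubated 18 hours at 37 degrees C. Viability was read by CellTiter-Glo luminescence. Media-only wells were set as complete cell-killing and DMSO as no toxicity.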
TGFb SMAD3 inh: inhibitors of TGF-b signaling. HepG2 CAGA-GFP TGF-b/SMAD3 reporter, GFP fluorescence, 18 h; TGF-beta stimulated, 500 pg/mL final. Potency, µM (titrated, usually from 46.1 µM), most hits filed as inhibitors. 410,000 tested, 1.2% active. AID 588855; also: nearly all actives have a fitted effect of over 65% in size
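TGF-beta reporter screen: HEPG2 CAGA-GFP, 1% FBS, 500 pg/mL TGF-beta final, 18 h; per-cell GFP summed per well; curves fitted and categorized by class.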
ATXN2 expr inh: reduces ATXN2 reporter expression in HEK-293 cells | AID 1745845 | 360,000 tested, 0.72% active | Potency, µM (series often up to 57 µM), most hits filed as inhibitors | HEK-293 ATXN2-luciferase reporter, luminescence, 24 h; also: nearly all actives have a fitted effect of over 55% in size
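qHTS (up to 57 uM final) was run with 24 h compound exposure of reporter cells at 37 °C. Each well was multiplexed: SteadyGlo luminescence measured ATXN2-luciferase expression after a fluorogenic Gly-Phe-AFC viability readout (25 uM final).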
HT1080NT lethal: kills 2HG-producing HT-1080-NT fibrosarcoma cells; HT-1080-NT fibrosarcoma viability, CellTiter-Glo ATP luminescence, 48 h; Potency, µM (titrated, usually from 46.1 µM), usual class: cytotoxic; 360,000 tested, 1.6% active;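 also: NT is the 2HG producing partner of a matched IDH1 knockdown line; nearly all actives have a fitted effect of over 55% in size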
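A 48-hour cytotoxicity screen used HT-1080-NT cells plated 2 hours before compound delivery. ATP-based CellTiter-Glo luminescence measured viability, normalized to DMSO and no-cell controls.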
Numbers stand for hits; – = inactive; ? = inconclusive; · = no result given; [ ] = another dose, or the depositor's remark. Calls follow the shape of the dose curve; as a rule, active = well fitted curve in the direction sought with a large enough effect; inconclusive = small, poorly fitted or top-dose-only effect, or another doubt; inactive = no such curve, though single readings can be large; an effect the other way counts as inactive or inconclusive.

SMILES | HT1080 IDH1KD tx | S2 tox | HepG2 tox | TGFb SMAD3 inh | ATXN2 expr inh | HT1080NT lethal
COc1cc(C(=O)N2CCN(c3cccc(C)c3C)CC2)cc(OC)c1OC | 0.82µM | ? | – | ? | ? | 1.2µM
COc1ccccc1C(=O)Nc1nc(-c2ccc(S(=O)(=O)N3CCOCC3)cc2)cs1 | ? | ? | – | – | 14µM | ?
COc1ccc(C2C(C#N)=C(N)Oc3c2ccc2cccnc32)cc1OC (stereo not drawn) | 0.65µM | – | – | – | – | ?
Cc1cccc(/C=C(\C#N)c2nc3ccccc3c(=O)[nH]2)c1 | · | – | – | – | – | ·
CCOc1ccc(NC(=O)CSc2nnc(CC)c(CC)n2)cc1 | · | · | – | – | · | ·
CCCCC[C@H](C)N1C[C@H](COCc2ccccc2)Oc2cc(N3CC[C@@H](N(C)C)C3)ccc2S1(=O)=O | 16µM | 28µM | · | · | ? | 21µM
COc1ccc(C(=O)c2ccccc2)c(O)c1 | – | – | – | ? | – | –
Cc1cccc(COCC(Cc2ccccc2)N2CCN(C(=O)c3ccc(Cl)c(Cl)c3)CCC2=O)c1 (stereo not drawn) | ? | ? | – | ? | ? | –
CN(CCOc1ccc(Cl)c(Cl)c1)Cc1ccccc1 | – | – | – | – | – | –
COc1ccccc1CC(Cc1nc2ccccc2[nH]1)c1nc2ccccc2[nH]1 (stereo not drawn) | ? | ? | – | – | – | –
Cc1ccc(-n2nc(CO)c(C(=O)NCCc3ccccc3)n2)cc1C | · | · | – | – | · | ·
CCC(=O)NC1=C(Cl)C(=O)C(NC(=O)CC)=C(Cl)C1=O | 18µM | · | – | ? | · | ?
COc1ccc(C2C3=C(CC(C)(C)CC3=O)Nc3cc4c(cc32)OCO4)cc1 (stereo not drawn) | – | ? | – | – | – | –
CC1CCC(NC(=O)c2ccc(CSc3nc4ccncc4n3Cc3ccc(F)cc3)cc2)CC1 (stereo not drawn) | · | ? | – | 3.55µM | ? | ·
COc1ccccc1CCn1cnc2c3cc(C)ccc3n(C)c2c1=O | – | – | – | – | – | –
COc1ccc(-n2c(-c3ccc(Cl)cc3)cc3c2CC(C)(C)CC3=O)c(OC)c1 | · | ? | – | 18µM | ? | ·
CCCCC[C@H](C)N1C[C@@H](COCc2ccccc2)Oc2cc(N3CC[C@@H](O)C3)ccc2S1(=O)=O | ? | ? | · | · | – | ?
CCCn1c(C2CCCN2c2nc(-c3cccc(Br)c3)cs2)nc2ccccc21 (stereo not drawn) | – | 22µM | – | ? | – | –
Nc1c(Cl)cc(C=O)cc1Cl | · | · | – | – | · | ·
C[C@@H]1CCO[C@H]2Cn3cc(C(=O)NCc4ccc(F)cc4F)c(=O)c(O)c3C(=O)N12 | · | · | · | · | – | ·
O=[N+]([O-])c1ccc(O)c(-c2cc(C(F)(F)F)nc(-c3ccccc3)n2)c1 | – | ? | – | ? | · | 2.3µM
COc1ccc(C[C@@H]2CN3C(=NC[C@@H]3C)N2C[C@H](C)NC(=O)CCC2CCCCC2)cc1 | – | – | – | – | – | –
O=c1c(Cl)cc(Cl)nn1-c1ccccc1 | ? | · | 18µM | ? | ? | ?
Cc1ccc(C)c(NC(=S)NNc2ccc(F)cc2F)c1 | 26µM | – | – | – | – | 26µM
CC(=O)c1ccc(NC(=S)NC(C)CCc2ccccc2)cc1 (stereo not drawn) | – | – | – | 13µM | – | –
SMILES | HT1080 IDH1KD tx | S2 tox | HepG2 tox | TGFb SMAD3 inh | ATXN2 expr inh | HT1080NT lethal
Cc1cc(Sc2ncnc(N)c2[N+](=O)[O-])ncn1 | 7.31µM | ? | – | ? | ? | 13µM
COc1ccc(NC(=O)CSc2c(C(C)C)cnc3c2c(=O)n(C)c(=O)n3C)c(OC)c1 | · | · | – | – | · | ·
C/C(=N\NC(=O)c1ccc(Br)cc1)C1C(=O)c2ccccc2C1=O | 1µM | · | – | ? | – | 2.2µM
Cc1cc(N2CCOCC2)nc2ccc(NC(=O)CCC(=O)N3CCN(c4cccc(C(F)(F)F)c4)CC3)cc12 | ? | ? | – | ? | – | 23µM
CCC(=NC)C1=C(O)CC(c2ccccc2)CC1=O (stereo not drawn) | – | – | – | – | – | –
COc1ccc(OC)c(NC(=O)Cn2c(=O)c3cccn3c3ccccc32)c1 | · | · | – | ? | · | ·
Cc1nc2c(-c3ccccc3)c(C)[nH]n2c(=O)c1Cc1ccccc1 | ? | – | – | ? | – | –
CN(C)c1ccc(C2CC(c3c(O)n(C4CCCCC4)c(=O)[nH]c3=O)=Nc3ccccc3S2)cc1 (stereo not drawn) | · | – | – | – | – | ·
O=C(COC(=O)c1ccc2c(c1[N+](=O)[O-])C(=O)c1ccccc1C2=O)NC1CC1 | ? | 28µM | – | 18µM | – | ?
COc1ccc(CCNC(=O)CCc2c(C)nc3c(c(C)nn3-c3ccc(C)c(C)c3)c2C)cc1OC | · | – | – | – | – | ·
Cc1ccc(C)c2sc(N3CCN(C(=O)c4ccco4)CC3)nc12 | · | – | – | 10µM | ? | ·
COc1ccc(C[C@H]2CN3C(=NC[C@@H]3Cc3ccc(O)cc3)N2C[C@H](C)NC(=O)c2ccc(C)c(Br)c2)cc1 | – | 22µM | 18µM | 22µM | ? | –
CCSc1nnc(SCC(=O)NC2CCCCC2)s1 | – | – | 2µM | – | – | –
CCOC(=O)c1cccc(NC(=O)c2oc3c(c2C)-c2nn(CC)cc2CC3)c1 | · | · | – | – | · | ·
C/C(=N\NC(=O)c1ccc(-c2ccccc2)cc1)C1C(=O)c2ccccc2C1=O | – | ? | – | 13µM | ? | –
COc1ccc(OCCN2CCC(C(=O)NC(c3ccc(Cl)cc3)c3cnccn3)CC2)cc1 (stereo not drawn) | – | – | – | – | – | –
Cn1cc(CN2CCC(C(=O)NC(c3ccc(-c4ccccc4)cc3)c3cnccn3)CC2)c2ccccc21 (stereo not drawn) | ? | 20µM | 11µM | ? | – | 5.2µM
